The campaign covered roughly 200,000 compounds. About 15 (0.007%) were called active. This excerpt belongs to a sample that is enriched for actives. Values without a mark were called inactive. Cut-off read from the data, not from the text of the source: active = displacement above about 50%; inactive = the rest.

The target in this test is E3 ubiquitin-protein ligase XIAP (Homo sapiens) (UniProt P98170). The test is described as follows: XIAP antagonists, biochemical, IAP family, fluorescence polarization (AID 1018). To be noted: XIAP BIR domain, fluorescence polarization peptide displacement; at 20 µM; stronger effect = higher value. (In general: Fluorescence polarisation rises when a labelled molecule tumbles more slowly, as on binding a larger partner.)
Sequence of E3 ubiquitin-protein ligase XIAP (Homo sapiens) (P98170 whole entry, looked up, the tested form may be a part): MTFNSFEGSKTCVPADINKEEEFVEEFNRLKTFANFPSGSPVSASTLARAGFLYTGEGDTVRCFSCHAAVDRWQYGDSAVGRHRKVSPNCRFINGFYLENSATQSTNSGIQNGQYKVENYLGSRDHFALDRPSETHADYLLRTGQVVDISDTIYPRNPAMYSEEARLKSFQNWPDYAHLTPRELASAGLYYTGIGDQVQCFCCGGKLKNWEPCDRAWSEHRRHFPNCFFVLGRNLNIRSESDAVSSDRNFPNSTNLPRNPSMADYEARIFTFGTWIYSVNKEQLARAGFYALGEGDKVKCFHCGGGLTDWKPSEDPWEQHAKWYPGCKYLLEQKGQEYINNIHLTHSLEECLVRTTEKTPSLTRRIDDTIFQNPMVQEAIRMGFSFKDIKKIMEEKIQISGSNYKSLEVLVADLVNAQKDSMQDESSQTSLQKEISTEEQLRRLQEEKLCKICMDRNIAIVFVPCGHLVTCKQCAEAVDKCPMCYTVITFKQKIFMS
For the compound `CN1C(=O)N(C)C(=O)C2(Cc3ccccc3N3CCOCC32)C1=O` (stereo not given), the displacement is -5.1%.

As for `Cc1ccc(-c2nc3ccccc3c(=O)n2-c2ccccn2)cc1`, the displacement was -3%.

`CN1C(=O)N(C)C(=O)C2(Cc3cc(N)ccc3N3CCN(c4ccccc4F)CC32)C1=O` (stereo not given): the displacement was 55.4% (active).

With `CN1C(=O)NC(=O)[C@]2(Cc3ccccc3N3CCN(c4ccccc4)CC32)C1=O` (stereo not given in full), the displacement is -2.4%.

For the compound `CCCCCSc1cc(OC)c(CCN(C)C)cc1OC`, the displacement is -2.2%.

These data come from PubChem BioAssay AID1018 (Sanford-Burnham Center for Chemical Genomics, 2008).
